Source: PubChem
Only some compounds are listed: those with a hit (about 2.3% of all), similar ones and a draw of the others.
Marburg entry inh = blocks Marburg virus binding to or entry into cells | 1.8% of 300,000 active | Marburg virus pseudotyped entry inhibition, cell reporter | Potency, µM (series often up to 37.8 µM), for inactives: at the top dose activity change, negative = inhibition, most hits filed as inhibitors; calls by dose curve; tested in HEK293 cells
AmpC no deterg = AmpC beta-lactamase inhibition without detergent | P00811 | AmpC nitrocefin hydrolysis, absorbance 480 nm, 0.0001% Triton | Potency, µM (titrated, usually from 57.1 µM), for inactives: at the highest dose activity change, negative = inhibition, hits mostly inhibitors | 0.52% of 330,000 active | AID 485341;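 further: plate controls were no compound for no effect and no enzyme for full effect; nearly all actives have a fitted effect of over 20% in size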
Target sequence (P00811 whole entry, looked up): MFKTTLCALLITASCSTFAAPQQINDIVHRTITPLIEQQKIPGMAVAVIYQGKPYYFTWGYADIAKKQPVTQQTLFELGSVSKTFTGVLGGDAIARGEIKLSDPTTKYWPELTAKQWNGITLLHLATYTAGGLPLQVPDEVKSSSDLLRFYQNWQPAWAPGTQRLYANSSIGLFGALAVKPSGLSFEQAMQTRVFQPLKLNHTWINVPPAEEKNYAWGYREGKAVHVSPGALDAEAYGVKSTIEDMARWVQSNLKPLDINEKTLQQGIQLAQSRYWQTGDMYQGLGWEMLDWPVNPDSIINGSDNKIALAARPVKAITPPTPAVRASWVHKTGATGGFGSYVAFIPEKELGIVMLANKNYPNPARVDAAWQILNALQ
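AmpC (5.3 nM in the dispensed reagent) in 20 mM phosphate pH 7.0 with 0.01% (detergent screen) or 0.0001% Triton X-100 was preincubated with compounds for 15 min at room temperature. Nitrocefin was then added from an 800 uM solution, and hydrolysis was followed at 480 nm.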
AmpC detergent = AmpC beta-lactamase inhibition with detergent present. AmpC hydrolysis of nitrocefin, absorbance 480 nm, 0.01% Triton. Potency, µM (top dose mostly 114 µM), for the others: top-dose activity change, negative = inhibition, most hits filed as inhibitors. 0.041% of 370,000 active. AID 485294;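 further: 0% = no-compound wells and -100% = no-enzyme wells; nearly all actives have a fitted effect of over 25% in size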
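AmpC (5.3 nM in the dispensed reagent) in 20 mM phosphate pH 7.0 with 0.01% (detergent screen) or 0.0001% Triton X-100 was preincubated with compounds for 15 min at room temperature. Nitrocefin was then added from an 800 uM solution, and hydrolysis was followed at 480 nm.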
LASV entry inh = Lassa virus entry inhibition; Lassa virus pseudotype entry inhibition, cell reporter; Potency, µM (doses to about 37.9 µM), inactives show at the highest dose activity change, negative = inhibition, most hits filed as inhibitors; 1.2% of 300,000 active; calls by dose curve; tested in HEK293 cells; further: nearly all actives have a fitted effect of over 50% in size
AMA1-RON2 inh = inhibitors of Plasmodium falciparum AMA1-RON2 interaction. Potency, µM (titrated, usually from 58.2 µM), inactives show at the top dose activity change, negative = inhibition, actives largely listed as inhibitors. AlphaScreen AMA1-biotinylated RON2 peptide binding. 0.2% of 360,000 active;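 further: 0% = vehicle wells and -100% = peptide control; nearly all actives have a fitted effect of over 45% in size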
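AMA1 (3D7) with his tag at 25 nM final met compounds first, then biotinylated RON2 peptide at 25 nM; detection used donor plus acceptor beads, 10 µg/mL apiece, read by AlphaScreen after 30 min at room temperature.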
Active calls of the source: *; u = inconclusive; x = no result shown; ! = repeats disagree; [ ] = another dose, or the depositor's remark. Unless noted, the call rests on the fitted dose curve; in most records, active means well fitted curve in the direction sought with a large enough effect; inconclusive means small, poorly fitted or top-dose-only effect, or another doubt; inactive means no such curve, though single readings can be large; an effect the other way counts as inactive or inconclusive. Unless noted, on the % scale 0 is the no-effect control and ±100 the full control effect; potency means the concentration at half of the fitted maximal effect.

SMILES	Marburg entry inh	AmpC no deterg	AmpC detergent	LASV entry inh	AMA1-RON2 inh
COc1ccc(C(=O)Nc2cc(C)nn2-c2nc3ccccc3[nH]2)c(OC)c1	x	-17%	4%	x	101%
Cc1cc(N2C(=O)CC(N3CCN(c4ccc(C(=O)c5cccs5)cc4)CC3)C2=O)no1 (configuration not stated)	25%[46.1 µM]	0.5µM*	0%	14%	-7%
CCc1cc(/C(Cc2ccccn2)=N\Nc2ccccc2)c(O)cc1O	-26%[46.1 µM]	25µM*	-2%	-14%	87%
O=C(N/N=C/c1sc2ccccc2c1O)c1cccc2ccccc12	14µM*	-41%	-1%	u	27%
CCn1ccc2c(OCC(=O)Nc3ccc(OC)cc3OC)cccc2c1=O	x	x	0%	-29%[46.1 µM]	x
NNCc1ccccc1	x	x	x	x	32µM*
Cc1cccc(NC(=O)CSc2nc3n[nH]c(C)c3c(=N)n2-c2cccc(Cl)c2)c1	x	x	-6%	u	x
Cc1cc(C(=O)N2CC(C)CC(C)C2)n(-c2ccccc2)n1 (configuration not stated)	x	8.9µM*	u	x	18%
COC(=O)[C@@H]1CC[C@H](C)[C@@H](c2ccc(C)cc2)N1C(=O)c1ccc(C=NOC[C@@H](O)COCc2ccco2)cc1	u	x	x	15%[14.3 µM]	x
Cc1ccc(C)c(C(=O)Cn2ncc(Cl)c(Cl)c2=O)c1	10µM*	-38%	-9%	u	0%
O=C1CC(c2ccccc2)Cc2nc(N3CCc4ccccc4C3)ncc21 (configuration not stated)	15%	-26%	u	15µM*	0%
Cc1ccc(Cc2cnc(NC(=O)c3ccc4c(c3)CC(c3ccccc3)OC4=O)s2)cc1 (configuration not stated)	2%[46.1 µM]	x	13%	19%[46.1 µM]	x
Clc1ccc2c(c1)C(N1CCNCC1)Cc1ccccc1S2 (configuration not stated)	u	127%	-4%	u	-6%
S=c1[nH]cnc2scc(-c3ccc(Cl)cc3)c12	-15%[14.2 µM]	8.9µM*	-1%	-24%	59%
CO/N=C/C(=N\Nc1ccc(OC)cc1)C(=O)c1ccc(OC)cc1	u	-17%	2%	11µM*	-7%
CCCCNC(=O)Oc1cc(CCl)on1	x	-12%	u	x	x
Cc1ccc(-c2nn(CC(=O)NCc3cc(-c4nn(C)c(=O)c5ccccc45)ccc3C)c(=O)c3ccccc23)cc1	3.2µM*!	-22%	-3%	u	19%
COC(=O)c1ccc(COc2ccccc2/C=C(\C#N)C(=O)Nc2c(C)cccc2C)cc1	11µM*	-38%	u	u	5%
CCOc1ccccc1NC(=O)C1CCN(S(=O)(=O)c2ccc3c(c2)CCCN3C(C)=O)CC1	x	x	0%	-7%[46.1 µM]	x
Cc1nc2c(=O)n(C)c(=O)nc-2n(C)n1	0.89µM*	-20%	-4%	0.56µM*	-23%
COc1ccc(C(=O)C(/C=N/O)=N/Nc2ccc(F)cc2)cc1	-4%[46.1 µM]	-23%	0%	4%	2%
CCN(CC)c1ccc(/C=N/NC(=S)NCc2ccco2)cc1	u	-19%	u	2.1µM*	11%[2.32 µM]
O=c1c2ccccc2nc(/C=C/c2ccccc2O)n1-c1ccccc1O	x	u	-5%	x	x
CCN(CC)S(=O)(=O)c1ccc(OC)c(NC(=O)c2ccc([N+](=O)[O-])cc2)c1	-9%[46.1 µM]	-7%	-2%	-13%	-5%
CC1=C([N+](=O)[O-])C(c2cccc(Br)c2)C2=C(N1)c1ccccc1C2=O (configuration not stated)	1.3µM*	-54%	-7%	u	-5%
SMILES	Marburg entry inh	AmpC no deterg	AmpC detergent	LASV entry inh	AMA1-RON2 inh
Cc1ccc(NC(=O)CCCn2c(=O)c3cccn3c3cccnc32)cc1C	x	x	16%	-2%[46.1 µM]	x
O=C(N/N=C/c1cc([N+](=O)[O-])ccc1O)c1c[nH]c2ccccc12	x	-44%	-3%	x	136%
O=C(N/N=C/C=C/c1ccccc1)c1cc2c(ccc3ccccc32)o1	4.5µM*	-13%	-7%	7.9µM*	13%
CCOc1ccc2nc(SC3CC(=O)N(c4ccccc4)C3=O)sc2c1 (configuration not stated)	1%	-20%	1%	-28%	29%
COc1ccc(CN(CCC(c2ccc(F)cc2)C2CCOC(C)(C)C2)C(=O)c2ccco2)cc1 (configuration not stated)	7.9µM*!	145%	0%	u	-24%
O=C(NNc1ccccc1)c1ccc(Cl)c(Cl)c1	7.1µM*	x	x	u	1%
O=C(NN=Cc1cc([N+](=O)[O-])ccc1O)c1cccc2ccccc12	10µM*	x	x	7.1µM*	58%
COc1cccc(-c2cc(C(=O)NCc3ccccc3)[nH]n2)c1	x	x	-3%	7.9µM*	x
COC(=O)C1=C(C)NC2=C(C(=O)c3ccccc32)C1c1cccc(OC)c1 (configuration not stated)	x	0%	2%	x	-8%
Cc1ccc(C2CC(=O)c3cnc(N4CCN(c5ccccc5)CC4)nc3C2)cc1 (configuration not stated)	5%	-17%	-10%	-13%	8%
CCN1C(=O)[C@H]2[C@H]3[C@H](O)[C@H](O)C/C(=N\NC(=O)OCc4ccccc4)[C@@H]3CC[C@H]2C1=O	-8%[14.2 µM]	x	x	x	x
CCOC(=O)c1ccc(NC(=O)Cn2ncc(Cl)c(Cl)c2=O)cc1	3.2µM*	-59%	-2%	u	-24%
O=C(c1ccco1)N(CCC(c1ccccc1)c1ccco1)Cc1ccccc1 (configuration not stated)	u	-38%	-9%	u	u
Clc1ccccc1-c1nn2c(-c3ccncc3)nnc2s1	7.3µM*	-16%	1%	u	-6%
S=C(NCc1ccco1)N/N=C/c1ccc(Cl)cc1	-10%	-48%	-13%	4.6µM*	41%
CC(Nc1oc(-c2ccccc2)nc1C(C)(C)C)c1ccccc1 (configuration not stated)	-5%[14.2 µM]	x	x	u	x
CC(N)C(=O)NC1C2C(=C(O)CC(O)C2O)C(=O)OC1(C)C(Cl)Cl (configuration not stated)	0.32µM*	x	x	0.5µM*	-19%
COc1cccc(/C=N/NC(=O)c2cc3cc([N+](=O)[O-])ccc3s2)c1O	1.8µM*	-20%	u	u	35%
CCC(=O)N1CCc2cc(Br)cc(S(=O)(=O)NCCCN(C)Cc3ccccc3)c21	u	10%	1%	18%	4%
CN(C)C(=Nc1ccccc1)P(=S)(N(C)C)N(C)C	4%[46.1 µM]	16%	3%	u	-1%
Cc1cccc(-c2nc(CSc3nncn4c3cc3oc(C)cc34)c(C)o2)c1	x	x	-1%	17%[46.1 µM]	x
